GLD-1 TGE inh: GLD-1-TGE RNA interaction inhibition (C. elegans) | Q17339 | purified GLD-1 + fluorescein TGE RNA, fluorescence polarization | inhibition, % at 5.96 µM | 0.44% of 320,000 active | AID 2280;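 active = percent inhibition above a per-plate cutoff, the plate mean of test compounds plus 3 SD, cut at about 30% in these data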;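 also: 0% = DMSO wells with GLD-1 and probe and 100% = wells lacking GLD-1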
Target sequence (Q17339 whole entry, looked up): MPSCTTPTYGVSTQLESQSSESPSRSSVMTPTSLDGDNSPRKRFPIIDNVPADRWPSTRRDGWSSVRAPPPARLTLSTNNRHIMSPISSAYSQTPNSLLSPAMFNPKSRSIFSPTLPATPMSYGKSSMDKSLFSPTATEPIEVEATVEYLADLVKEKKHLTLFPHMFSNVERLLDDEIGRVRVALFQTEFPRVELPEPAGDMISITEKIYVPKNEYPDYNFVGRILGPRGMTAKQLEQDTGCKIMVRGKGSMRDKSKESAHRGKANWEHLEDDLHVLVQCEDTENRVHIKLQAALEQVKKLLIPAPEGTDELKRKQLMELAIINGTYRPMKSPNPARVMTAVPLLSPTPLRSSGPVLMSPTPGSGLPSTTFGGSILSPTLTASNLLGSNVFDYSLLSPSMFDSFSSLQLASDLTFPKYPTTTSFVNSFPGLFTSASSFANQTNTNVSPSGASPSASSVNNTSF
Mcl1 Noxa PPI: disrupts binding of human Mcl-1 to Noxa peptide; Q07820; TR-FRET Mcl-1/Noxa peptide binding, 2 h; inhibition, % at 21.7 µM; 1.5% of 220,000 active;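 active = compounds that cut the protein-peptide binding signal by more than 50% relative to plate controls in a single-dose test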;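 also: His-tagged Mcl-1 with rhodamine Noxa BH3 peptide and terbium anti-His antibody; 0% = Mcl-1 plus Noxa peptide wells and 100% = peptide-only wells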
MCL1-BIM inh: inhibitors of human MCL1 binding to BIM-BH3 peptide | GST-MCL1 / FITC-Bim-BH3 fluorescence polarization | inhibition, % at 10.9 µM | 0.68% of 320,000 active | AID 2057;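 active = inhibition above the mean inhibition of all tested compounds plus 3 SD, set per campaign, cut at about 40% in these data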;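 also: 0% = DMSO wells and 100% = unlabeled Bim-BH3 peptide control; higher means more loss of mP so more displacement of Bim peptide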
Mcl1-Bid inh: disrupts binding of human Mcl-1 to Bid peptide. Q07820. TR-FRET Mcl-1/Bid-Dy647 peptide binding, 1536-well. inhibition, % at 21.7 µM. 0.97% of 220,000 active. AID 1021;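 active = compounds that cut the binding signal by more than half at the single screening dose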;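 also: His-tagged Mcl-1 with europium anti-His antibody binding Bid BH3 peptide; 0% = Mcl-1 plus peptide wells and 100% = peptide-only wells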
Bcl-xL primary: inhibitors of human Bcl-xL; 0.7% of 320,000 active; Q07817; GST-Bcl-xL / FITC-Bim BH3 peptide fluorescence polarization; inhibition, % at 10.9 µM;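 active = inhibition above the mean of all tested compounds plus 3 SD, cutoff set per campaign, cut at about 30% in these data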;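 also: 0% = DMSO wells and 100% = unlabeled Bim-BH3 peptide competitor; inhibitors lower millipolarization by displacing the labeled peptide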
Target sequence (Q07817 whole entry, looked up): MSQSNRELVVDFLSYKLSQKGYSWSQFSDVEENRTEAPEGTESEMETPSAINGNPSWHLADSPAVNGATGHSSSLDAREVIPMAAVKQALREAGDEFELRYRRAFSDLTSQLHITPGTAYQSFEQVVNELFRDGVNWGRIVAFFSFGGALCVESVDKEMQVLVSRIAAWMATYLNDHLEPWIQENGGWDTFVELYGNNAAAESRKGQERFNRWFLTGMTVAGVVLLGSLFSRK
Bim-Mcl-1: human Bim-Mcl-1 interaction inhibition; Q07820; Bead-based flow cytometry, Bim peptide-Mcl-1 binding; inhibition, % at 10 µM; 0.1% of 190,000 active; in the data active = inhibition above about 40%;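 also: 0% = no compound tracer wells and 100% = peptide blocker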
An asterisk follows results filed as active; ! = not active in a repeat. This is a sample that favours compounds with a hit; in the whole collection about 2.3% have one here.

Results for O=C1CSC(c2cccnc2)N1c1ccc(Cl)cc1 (centres undefined) ?
GLD-1 TGE inh: 7; Mcl1 Noxa PPI: 0; MCL1-BIM inh: 1; Mcl1-Bid inh: 79*; Bcl-xL primary: -1; Bim-Mcl-1: 0

Results for CCCNC(=O)c1ccc(Cn2c(=S)[nH]c3c([nH]c4ccc(OC)cc43)c2=O)cc1 ?
GLD-1 TGE inh: -1; Mcl1 Noxa PPI: 60*; MCL1-BIM inh: -17; Mcl1-Bid inh: -1; Bcl-xL primary: -3; Bim-Mcl-1: -16

What do the screens show for `Cc1cccc2c1c1ccc3c(c1n2C)C(=O)C=CC3=O`?
Mcl1 Noxa PPI: 108*; Mcl1-Bid inh: 40

Results for O=C(O)CCCC(=O)Nc1cccc(C(=O)Nc2ccccc2C(=O)O)c1 ?
GLD-1 TGE inh: 2; Mcl1 Noxa PPI: 29; MCL1-BIM inh: 4; Mcl1-Bid inh: 82*; Bcl-xL primary: 5; Bim-Mcl-1: 0

What do the screens show for `NC1=NC(=O)/C(=C/c2cn(CCC(=O)O)nc2-c2ccc(F)cc2)S1`?
GLD-1 TGE inh: -3; Mcl1 Noxa PPI: 55*; MCL1-BIM inh: 8; Mcl1-Bid inh: 11; Bcl-xL primary: 2; Bim-Mcl-1: -14

How did Cc1ccccc1CN1[C@@H](C(C)C)COCCS1(=O)=O do in these assays?
GLD-1 TGE inh: -1; MCL1-BIM inh: 4; Bcl-xL primary: 4

What do the screens show for `O=C(O)c1ccc(NS(=O)(=O)c2ccc3c(c2)C(=O)c2ccccc2C3=O)cc1`?
GLD-1 TGE inh: 22; Mcl1 Noxa PPI: 16; MCL1-BIM inh: 34; Mcl1-Bid inh: -16; Bcl-xL primary: 37*; Bim-Mcl-1: 16

What do the screens show for `O=C(CSc1ncccn1)Nc1cc(Cl)ccc1[N+](=O)[O-]`?
GLD-1 TGE inh: 3; Mcl1 Noxa PPI: 4; MCL1-BIM inh: -2; Mcl1-Bid inh: 3; Bcl-xL primary: 2; Bim-Mcl-1: -1

Results for O=S(=O)(c1ccc2nc(-c3ccco3)c(-c3ccco3)nc2c1)N1CCOCC1 ?
GLD-1 TGE inh: 10; Mcl1 Noxa PPI: 90*; MCL1-BIM inh: 26; Mcl1-Bid inh: 25; Bcl-xL primary: 20; Bim-Mcl-1: 8

Results for COCC(=O)Nc1ccccc1C(=O)Nc1ccc(OC)cc1 ?
GLD-1 TGE inh: 1; Mcl1 Noxa PPI: 7; MCL1-BIM inh: -6; Mcl1-Bid inh: -17; Bcl-xL primary: 2; Bim-Mcl-1: -1

Results for O=C1Nc2ccccc2/C1=N\N=C\c1ccc(O)c(O)c1 ?
GLD-1 TGE inh: 3; Mcl1 Noxa PPI: 65*; MCL1-BIM inh: 25; Mcl1-Bid inh: -40; Bcl-xL primary: 10

How did O=[N+]([O-])c1ccc(O)c(C=Nc2ccc3c(c2)OCO3)c1 do in these assays?
GLD-1 TGE inh: 4; Mcl1 Noxa PPI: -4; MCL1-BIM inh: -4; Mcl1-Bid inh: -9; Bcl-xL primary: 3

How did CC(=O)Cc1cc(O)c2ccccc2c1OC(=O)c1ccc(Br)cc1 do in these assays?
GLD-1 TGE inh: 4; Mcl1 Noxa PPI: 24; MCL1-BIM inh: 10; Mcl1-Bid inh: 96*; Bcl-xL primary: 4

Results for COC(=O)C1=C(C)OC(N)=C(C#N)C1c1ccccc1F (centres undefined) ?
GLD-1 TGE inh: 2; Mcl1 Noxa PPI: 8; MCL1-BIM inh: 10; Mcl1-Bid inh: -15; Bcl-xL primary: 6; Bim-Mcl-1: -4

How did COc1cc(/C=C2/C(C)=C(C#N)c3nc(N)c(C#N)c(C)c32)ccc1OCC(=O)O do in these assays?
GLD-1 TGE inh: 9; Mcl1 Noxa PPI: 18; MCL1-BIM inh: 29; Mcl1-Bid inh: -69; Bcl-xL primary: 31*; Bim-Mcl-1: 4

Results for C/C=C/c1ccc(OCC(=O)O)c(OC)c1 ?
GLD-1 TGE inh: 3; Mcl1 Noxa PPI: -2; MCL1-BIM inh: 0; Mcl1-Bid inh: -25; Bcl-xL primary: -2

How did COc1cccc(CN(C)C(=O)CNC(=O)c2ccc(-c3ccccc3)cc2)c1OC do in these assays?
GLD-1 TGE inh: 12; MCL1-BIM inh: 0; Bcl-xL primary: 1

What do the screens show for `CCOC(=O)c1c(C)[nH]c(C)c1S(=O)(=O)NC1CCN(C(=O)OCC)CC1`?
GLD-1 TGE inh: 3; MCL1-BIM inh: 3; Bcl-xL primary: 3

What do the screens show for `O=C(NC1CCCCC1)c1cccc2c1C(=O)c1ccc(N3CCC(Cc4ccccc4)CC3)cc1S2(=O)=O`?
GLD-1 TGE inh: 62*

Results for Cc1ccc(NC(=O)c2sc3nc4c(c(-c5ccco5)c3c2N)CCC4)cc1 ?
GLD-1 TGE inh: 64*; Mcl1 Noxa PPI: 17; MCL1-BIM inh: 6; Mcl1-Bid inh: -17; Bcl-xL primary: 28; Bim-Mcl-1: -3

Results for Cc1nc(NC(=O)c2ccccc2)sc1-c1csc(Nc2cccc(Cl)c2)n1 ?
GLD-1 TGE inh: -8; Mcl1 Noxa PPI: 98*; MCL1-BIM inh: -23; Mcl1-Bid inh: 94*; Bcl-xL primary: -7; Bim-Mcl-1: 0

How did COCCN(C(=O)c1ccccc1F)c1nnc(-c2ccc(OC)cc2)s1 do in these assays?
GLD-1 TGE inh: 7; MCL1-BIM inh: 2; Bcl-xL primary: 6

Results for O=C1c2ccccc2C(=O)N1/N=C/c1ccc(O)c(O)c1O ?
Mcl1 Noxa PPI: 100*; Mcl1-Bid inh: -93

Results for CC1(c2cccc3ccccc23)NC(=O)N(CC(=O)NC2CCS(=O)(=O)C2)C1=O (centres undefined) ?
GLD-1 TGE inh: -12; Mcl1 Noxa PPI: 16; MCL1-BIM inh: -8; Mcl1-Bid inh: 98*; Bcl-xL primary: 0; Bim-Mcl-1: -4

How did CCOC(=O)Cn1c(=O)oc2cc(S(=O)(=O)Nc3ccc(N(CC)CC)cc3C)ccc21 do in these assays?
GLD-1 TGE inh: 12; Mcl1 Noxa PPI: 54*; MCL1-BIM inh: 4; Mcl1-Bid inh: -12; Bcl-xL primary: 8; Bim-Mcl-1: -2

What do the screens show for `COc1cccc(NC(C)(C)c2nnnn2-c2c(C)cccc2C)c1`?
GLD-1 TGE inh: 4; Mcl1 Noxa PPI: 36; MCL1-BIM inh: 5; Mcl1-Bid inh: 52*; Bcl-xL primary: -1

How did Cn1c(SCC(=O)N=Nc2c(O)[nH]c3ccccc23)nc2ccccc21 do in these assays?
GLD-1 TGE inh: -5; Mcl1 Noxa PPI: 42; MCL1-BIM inh: 10; Mcl1-Bid inh: 83*; Bcl-xL primary: 4; Bim-Mcl-1: -7

What do the screens show for `Cc1cc(N2C(=O)C=CC2=O)c([N+](=O)[O-])cc1C`?
GLD-1 TGE inh: 4; Mcl1 Noxa PPI: 50; MCL1-BIM inh: 20; Mcl1-Bid inh: 57*; Bcl-xL primary: 10; Bim-Mcl-1: -12

How did Cn1c(O)c(N=NC(=O)c2cc(-c3cccs3)nc3ccccc23)c2ccccc21 do in these assays?
GLD-1 TGE inh: -3; Mcl1 Noxa PPI: 11; MCL1-BIM inh: 3; Mcl1-Bid inh: 7; Bcl-xL primary: 7; Bim-Mcl-1: -2

How did CCn1c2ccccc2c2cc(NC(=O)CN3CCCC3)ccc21 do in these assays?
GLD-1 TGE inh: -7; MCL1-BIM inh: 9; Bcl-xL primary: 7

High-throughput results: PubChem BioAssay, several laboratories
